Source: PubChem BioAssay (several laboratories)
The list is not random: actives were taken first. Their share in the collection is about 32%.
CYP2C9 inh = human CYP2C9 inhibition; CYP2C9 Supersomes, luciferin-H conversion, luminescence; inhibition, % at 5 µM; 96,000 tested, 20% active; AID 777;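 active = blocking of liver enzyme CYP2C9 beyond about 50% at 5 µM, limit read from the data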
CYP2C19 activ = activators of human cytochrome P450 2C19 | AID 1025 | P33261 | recombinant CYP2C19, luciferin-H EGE luminescence; stronger effect = higher value; 0 = fully inhibited enzyme, 1 = untreated enzyme | 96,000 tested, under 10 active | activation factor at 5 µM;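 active = activation factor of at least 2 at 5 µM in the primary screen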
Target sequence (P33261 whole entry, looked up): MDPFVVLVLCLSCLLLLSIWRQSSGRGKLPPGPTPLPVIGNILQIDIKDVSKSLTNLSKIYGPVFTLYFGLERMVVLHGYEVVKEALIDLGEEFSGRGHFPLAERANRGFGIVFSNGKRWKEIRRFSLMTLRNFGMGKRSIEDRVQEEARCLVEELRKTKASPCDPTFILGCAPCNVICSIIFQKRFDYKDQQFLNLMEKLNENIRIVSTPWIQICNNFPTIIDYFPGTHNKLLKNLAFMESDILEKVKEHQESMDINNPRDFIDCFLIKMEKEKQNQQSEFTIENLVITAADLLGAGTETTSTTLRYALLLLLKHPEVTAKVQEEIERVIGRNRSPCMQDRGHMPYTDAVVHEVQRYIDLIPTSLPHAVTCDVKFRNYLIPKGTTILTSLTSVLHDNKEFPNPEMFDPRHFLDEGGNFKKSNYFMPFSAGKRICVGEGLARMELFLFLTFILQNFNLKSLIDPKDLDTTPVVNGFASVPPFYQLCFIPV
CYP2C19 inh = inhibitors of human CYP2C19. inhibition, % at 5 µM. CYP2C19 Supersomes, luciferin-H EGE luminescence, 30 min. P33261. 96,000 tested, 21% active;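 active = CYP2C19 inhibition above a set limit at 5 µM in the primary screen, cut at about 50% in these data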
PostGolgi yeast = growth inhibition of a yeast mutant, post-Golgi transport screen; post-Golgi transport phenotypic cell assay; inhibition, % at 10 µM; 98,000 tested, 0.9% active;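 note: yeast cells grown in 1536-well plates; yeast grown about 18 h at 30C before absorbance read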
PostGolgi ctrl = growth of the yeast control strain, post-Golgi counter-screen; inhibition, % at 10 µM; AID 738; efflux-deficient yeast background strain, growth absorbance A615, 16 h; 98,000 tested, 5% active
CYP2C9 activ = activators of human CYP2C9; AID 1024; activation factor at 5 µM; 96,000 tested, 1.4% active; recombinant CYP2C9, luciferin-H conversion, luminescence; stronger effect = higher value; factor 1 = untreated enzyme, 0 = blocked;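 active = activation factor of 2 or more for CYP2C9 at a 5 µM dose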
Of the large screens only hits and unclear results are named; the others gave an inactive call. Cut-off read from the data, not from the text of the source, unless noted: active = inhibition above about 30%; inactive = the rest.

CCCCCCn1c(CN2CCN(C)CC2)nc2c1c(=O)n(C)c(=O)n2C	none (no result: CYP2C9 inh, CYP2C19 activ, CYP2C19 inh, CYP2C9 activ)
CNC(=O)c1cc(Nc2nnc(C)c3ccccc23)ccc1OC	none
COc1ccc(Nc2nc(NC(C)(C)C)nc(N3CCCC3)n2)c(OC)c1	PostGolgi ctrl 63
CCOC(=O)c1c(NC(=O)CSc2nnc(C)c(=O)[nH]2)sc2c1CCCC2	CYP2C9 inh 98
COc1ccc(Cn2c(CCC(=O)NCc3ccco3)nc3cccnc32)cc1	none
CC1CCCC(C)N1C(=O)Nc1cccc(Cl)c1 (stereo unspecified)	none
Cc1cc(C)n2nc(-c3sccc3-n3c(C)ccc3C)cc2n1	none
CC(C)(C)c1ccc(-c2cc(C(=O)NNC(=O)Nc3ccccc3)c3ccccc3n2)cc1	CYP2C9 inh 81.7
CN1C(=O)N(S(=O)(=O)c2ccc(F)c(F)c2F)C(=O)C1(C)C	none
COc1ccccc1CN1C(=S)SC(C)(C)C1NO (stereo unspecified)	CYP2C9 inh 68, CYP2C19 inh 91
Cc1ccc(C(=O)Nc2ccccc2C(=O)N2CC3(C)CC2CC(C)(C)C3)cc1 (stereo unspecified)	PostGolgi ctrl 41.1
CCC(=O)Nc1cc(C)c(NC(=O)c2ccccc2OC)cn1	CYP2C9 activ 2.6
COCCCNC(=O)CC(NS(=O)(=O)c1ccc(OC)cc1)c1ccc(OC)cc1 (stereo unspecified)	none
N#Cc1ccc(-c2ccco2)nc1SCc1ccccc1	none
CCOc1cc(C(=O)NCCN2CCOCC2)cc(OCC)c1OCC	none (no result: CYP2C9 inh, CYP2C19 activ, CYP2C19 inh, CYP2C9 activ)
CCCc1nc(SCC(=O)N2CCc3ccccc32)c2c(C)c(C)sc2n1	CYP2C9 inh 80
COc1cc(C(=O)N2CCN(C(=O)COc3ccc4ccccc4c3)CC2)cc(OC)c1OC	none
COC(=O)c1ccc(N2C(=O)CC(N(C)Cc3ccccc3)C2=O)cc1 (stereo unspecified)	none
C/C(=N/OC(=O)c1ccc(C)cc1)c1cccs1	none
CCn1c(SCC(=O)c2ccc(Cl)cc2)nnc1-c1cccs1	CYP2C19 inh 70
CCOC(=O)CC(=O)CSc1nc2ccccc2c(=O)n1-c1ccc(C(=O)N2CCOCC2)cc1	CYP2C9 inh 73, CYP2C19 inh 86
O=C(NCc1ccco1)C1CCCN1C(=O)NCc1ccccc1 (stereo unspecified)	none
COc1ccc(CNC(=O)c2cc3c(s2)CS(=O)C3)cc1 (stereo unspecified)	CYP2C9 inh 54, CYP2C19 inh 71
COc1ccc(S(=O)(=O)n2ccc(C(C)Oc3ccc(-c4ccccc4)c(F)c3)n2)cc1 (stereo unspecified)	CYP2C9 inh 91.9
CC1CCc2nc(NC(=O)Cc3cccs3)sc2C1 (stereo unspecified)	none
COc1ccc(Cl)cc1NC(=O)CCn1cnc2ccccc2c1=O	CYP2C19 inh 66.1, CYP2C9 activ 2.3
CCNC(=O)c1cc2c(=O)n3cccc(C)c3nc2n(CCc2ccccc2)c1=N	none
O=C(Nc1cccc(C(F)(F)F)c1)C1CCN(S(=O)(=O)c2cnc[nH]2)CC1	CYP2C9 inh 82, CYP2C19 inh 55
CN(C)c1ccc(CN(C(=O)C2COc3ccccc3O2)C2CCS(=O)(=O)C2)cc1 (stereo unspecified)	CYP2C9 inh 65.1, CYP2C19 inh 93.6
CC(C)Sc1nc2c(c(=O)n(C)c(=O)n2C)n1C	CYP2C19 inh 78
CCOc1cc2c(C#N)c(N3CCOCC3)nc(N)c2c(N)n1	none
COc1cccc2[nH]c3c(N4CCN(Cc5ccc6c(c5)OCO6)CC4)ncnc3c12	CYP2C9 inh 84.8, CYP2C19 inh 93.6
Clc1ccc(C2Nc3ccccc3-n3cccc32)cc1 (stereo unspecified)	none
Cc1cc(=O)oc2c1ccc1oc(/C(=N/O)c3ccccc3)c(C)c12	CYP2C9 inh 60.3, PostGolgi ctrl 35.0
O=C(c1ccccc1)N(Cc1ccc2c(c1)OCO2)Cc1nc2ccccc2c(=O)[nH]1	CYP2C9 inh 90, CYP2C19 inh 92
CCOC(=O)Nc1ccc(S(=O)(=O)Nc2cc(C)nc(C)n2)cc1	none
Cc1nn(C)c(C)c1S(=O)(=O)N1CCCC(C(=O)N2CCN(c3ccc(Cl)cc3)CC2)C1 (stereo unspecified)	CYP2C9 inh 91, CYP2C19 inh 84
O=C(CCc1ccccc1)Nc1cccc(NC(=O)CCc2ccccc2)c1	CYP2C9 inh 88.1
COc1ccc(NC(=O)CSc2nnc(COc3ccccc3)n2Cc2ccco2)cc1OC	none
CC(C)CCOP(=O)(c1ccc(N(C)C)cc1)C(O)c1ccccc1F (stereo unspecified)	CYP2C19 inh 74.0
O=C1C(Cl)=C(NCCCN2CCOCC2)C(=O)N1CCc1ccccc1	CYP2C9 inh 78
O=C(Cn1nnc(-c2ccccc2Cl)n1)N/N=C/c1ccc2c(c1)OCO2	none
